Bioassay records deposited in PubChem BioAssay by The Scripps Research Institute Molecular Screening Center.
PAFAH1B2 inh: inhibitors of human PAFAH1B2 | P68402 | recombinant PAFAH1B2, FP-rhodamine activity probe, fluorescence polarization | inhibition, % at 3.39 µM | 340,000 compounds, 1.2% hits;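 active = inhibition above the mean of all tested compounds plus 3 SD, cut at about 24% in these data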;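 note: 0% = enzyme with DMSO and 100% = wells lacking PAFAH1B2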
Target sequence (P68402 whole entry, looked up): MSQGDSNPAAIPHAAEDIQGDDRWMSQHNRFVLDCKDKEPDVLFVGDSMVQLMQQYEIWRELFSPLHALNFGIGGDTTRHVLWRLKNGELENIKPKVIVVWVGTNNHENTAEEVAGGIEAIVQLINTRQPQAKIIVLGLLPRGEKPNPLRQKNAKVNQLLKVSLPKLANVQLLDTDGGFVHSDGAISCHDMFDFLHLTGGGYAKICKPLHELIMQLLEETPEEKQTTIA
PAFAH1B3 inh: PAFAH1B3 (human) inhibition. Q15102. 340,000 compounds, 0.28% hits. inhibition, % at 3.39 µM. recombinant PAFAH1B3, FP-rhodamine probe, fluorescence polarization;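 active = inhibition above the screen-wide average of all tested compounds plus 3 SD, cut at about 25% in these data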;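 note: 0% = enzyme with DMSO only and 100% = wells lacking PAFAH1B3 protein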
LYPLA2 counter: counter-screen for PME1 inhibitors: inhibitors of human LYPLA2. O95372. recombinant LYPLA2, FP-Rh probe fluorescence polarization. inhibition, % at 5.9 µM. 320,000 compounds, 0.38% hits;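 active = inhibition above the screen-wide mean plus 3 SD, limit set per campaign, cut at about 26% in these data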;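 note: 0% = LYPLA2 with DMSO and 100% = wells lacking LYPLA2 enzyme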
Target sequence (O95372 whole entry, looked up): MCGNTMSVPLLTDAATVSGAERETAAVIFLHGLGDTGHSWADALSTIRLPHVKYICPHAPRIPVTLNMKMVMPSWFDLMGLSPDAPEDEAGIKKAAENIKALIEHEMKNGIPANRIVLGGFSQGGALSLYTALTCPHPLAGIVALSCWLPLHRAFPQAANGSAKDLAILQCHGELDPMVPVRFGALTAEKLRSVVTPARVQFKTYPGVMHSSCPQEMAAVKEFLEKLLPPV
LYPLA1 counter: LYPLA1 (human) inhibition in PME1 counter-screen | inhibition, % at 5.9 µM | 320,000 compounds, 0.16% hits | recombinant LYPLA1, FP-Rh probe fluorescence polarization | O75608;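 active = inhibition above the mean of all tested compounds plus 3 SD, set per campaign, cut at about 14% in these data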;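 note: inhibitors block serine hydrolase probe labeling of LYPLA1 so polarization falls; 0% = enzyme with DMSO and 100% = wells lacking LYPLA1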
pPAFAH inh: inhibitors of human plasma PAF acetylhydrolase (pPAFAH); Q13093; recombinant pPAFAH, FP-rhodamine probe fluorescence polarization; inhibition, % at 3.39 µM; 330,000 compounds, 1.5% hits; AID 463082;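 active = inhibition above the mean inhibition across the screen plus 3 SD, cut at about 25% in these data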;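 note: inhibitors block binding of the rhodamine activity-based probe so polarization drops; 0% = enzyme with DMSO and 100% = wells lacking pPAFAH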
PAFAH2 inh: PAFAH2 (human) inhibition; Q99487; recombinant PAFAH2, FP-rhodamine activity probe, fluorescence polarization; inhibition, % at 3.39 µM; 340,000 compounds, 0.99% hits; AID 492956;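 active = inhibition above the mean over all tested compounds plus 3 SD, cut at about 30% in these data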;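 note: inhibitors block probe labeling of enzyme so polarization drops; 0% = enzyme with DMSO and 100% = wells lacking PAFAH2 protein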
* marks the source's active call; other numbers are inactive results; x = no result shown. Hits are enriched below; roughly 2.9% of the tested compounds scored in any of these assays.

SMILES | PAFAH1B2 inh | PAFAH1B3 inh | LYPLA2 counter | LYPLA1 counter | pPAFAH inh | PAFAH2 inh
Cc1cc(C(=O)CSc2n[nH]c(-c3ccccc3F)n2)c(C)n1Cc1cccs1 | 4 | -8 | -7 | -6 | -7 | -13
O=C(Nc1ccc(Br)cc1)c1cccc(S(=O)(=O)Nc2cnc3ccccc3c2)c1 | -5 | -1 | -16 | -13 | 27* | 3
Cn1ccnc1SCCNC(=O)C1CCC(=O)N(Cc2ccc(Cl)cc2)C1 (stereo unspecified) | 0 | 3 | 3 | 3 | 2 | -2
O=C(O)c1cccc(S(=O)(=O)N(Cc2ccccc2)c2cccc(C(F)(F)F)c2)c1 | 24 | 0 | 5 | -1 | 28* | 1
O=C1CC(=O)N(Cc2cccs2)C(=O)N1 | 10 | 4 | -1 | -2 | 2 | -4
CC(C)(C)c1ccc(OCCCC(=O)NNC(=O)c2ccccc2O)cc1 | 27* | 9 | -1 | -1 | 28* | 0
O=C(NC1CCCC1)c1cnc2n(c1=O)CCS2 | -2 | 12 | 11 | 6 | 9 | 0
COCCNC(=O)c1cccc(OC2CCN(Cc3cccc(SC)c3)CC2)c1 | -5 | 11 | 12 | 1 | 7 | -7
CCCCCC(=O)Nc1ccc(Cl)cn1 | 0 | 9 | 2 | 0 | 1 | 9
COc1ccc(C=NNc2ccc([N+](=O)[O-])cc2S(=O)(=O)Nc2ccccc2C(=O)O)cc1OC | 1 | 14 | x | x | 33* | 11
CCN(CC)c1ccc(NC(=O)c2ccc3c(c2)OCO3)c(C)c1 | 0 | 6 | 1 | -1 | 2 | -5
C/C(=N\Nc1ccc(F)cc1F)c1cccs1 | x | x | 9 | 1 | 4 | x
COc1cc(/C=C2/SC(=S)NC2=O)ccc1OS(=O)(=O)c1ccc(C)cc1 | 43* | -5 | -7 | -4 | 5 | -5
Cn1nc(C(=O)NNc2c(F)c(F)cc(F)c2F)c2ccccc2c1=O | 2 | 0 | 9 | 1 | 5 | 1
COc1ccc(/C(N)=N/OC(=O)CSc2ccccc2)cc1 | 29* | 9 | 2 | 3 | 5 | 8
Cc1cccc(C)c1NC(=O)CSc1nnc(NC(=O)C2CC2)s1 | 0 | 6 | -3 | -1 | 8 | 1
CC(C)(C)c1ccc(OCC(=O)N2CCN(c3ncccn3)CC2)cc1 | 3 | -4 | 5 | -2 | 26* | 16
O=C(c1ccc2ccccc2n1)N1CCN(S(=O)(=O)c2ccc(Cl)cc2)CC1 | 28* | 2 | x | x | 0 | 2
COc1ccccc1NC(=O)COC(=O)CCC1CCCC1 | 4 | 8 | x | x | 29* | 18
Cc1cc(C)c(C(=O)OCC(=O)NCc2cccs2)c(C)c1 | 9 | 10 | 2 | -1 | 1 | -3
Cc1ccsc1/C=C/C1=Cc2c(sc(NC(=O)CSc3n[nH]c(N)n3)c2C#N)C(C)(C)C1 | 0 | -5 | -32 | -29 | 32* | 12
CN(C)c1cccc(C(=O)Nc2cccc(F)c2)c1 | 5 | -1 | 2 | 2 | 3 | -1
CCCCC1=CC2=CC(=O)C(C)(OC(=O)c3ccco3)C(=O)C2=CO1 (stereo unspecified) | x | x | -2 | 2 | 48* | x
O=C(O)c1cccc2c1-c1ccc(Cl)cc1C2=O | 5 | 3 | x | x | x | 2
CCn1cnc2cc(NCc3ccc(Br)cc3)ccc21 | x | x | 4 | 2 | 9 | x
SMILES | PAFAH1B2 inh | PAFAH1B3 inh | LYPLA2 counter | LYPLA1 counter | pPAFAH inh | PAFAH2 inh
O=C(COC(=O)c1ccccc1Cl)NCCC1=CCCCC1 | 2 | 8 | 6 | 6 | 18 | 16
COc1cccc(CNC(=O)COC(=O)C23CC4CC(CC(Cl)(C4)C2)C3)c1 | 28* | 0 | x | x | 5 | 0
COc1ccc([N+](=O)[O-])cc1N(CC(=O)NCCSc1ccccc1)S(C)(=O)=O | 21 | 13 | -2 | -2 | 1 | 3
COc1ccccc1CNC(=O)c1csc2c1CCCC2 | 1 | 7 | 4 | 0 | 8 | -2
CCC1=NN2C(=N)/C(=C\c3cccn3-c3ccc(Cl)cc3)C(=O)N=C2S1 | 42* | 1 | 1 | 0 | 3 | 5
O=C(COC(=O)c1c(Cl)cccc1Cl)Nc1ccccc1Br | 4 | -7 | 1 | 2 | 4 | 3
CCOC(=O)N1CCN(C(=O)c2ccccc2NC(=O)COc2ccccc2)CC1 | 49* | -1 | -3 | 4 | 3 | -4
COc1ccc(NC(=O)CCN2CCN(S(=O)(=O)c3ccc(Cl)cc3)CC2)cc1 | 25* | -2 | 3 | 3 | -6 | 6
N#Cc1c(C(F)(F)F)cc(C2CC2)[nH]c1=O | -1 | 4 | 2 | 1 | 0 | 5
COc1ccc(NC(=O)c2c3c(nc4ccccc24)CCC3)cc1S(=O)(=O)N1CCOCC1 | 1 | 6 | -1 | -4 | 26* | 0
N#CC1=C(N)C2=CCCC[C@H]2[C@H](c2ccc(Br)cc2)C1(C#N)C#N | 10 | -5 | -4 | 1 | 28* | -1
O=C(CN1C(=O)C2CC=CCC2C1=O)NCc1cccs1 (stereo unspecified) | 0 | 5 | 0 | -1 | 4 | -1
O=C(CSCc1ccc(Cl)cc1)NCc1ccc2c(c1)OCO2 | 26* | -4 | 4 | -3 | 13 | -1
Nc1cc(S(=O)(=O)Nc2ccc(Cl)cc2)ccc1N1CCOCC1 | 1 | -3 | 7 | 6 | 25* | 4
CCCn1c(N)c(C(=O)CSc2ncn[nH]2)c(=O)n(C)c1=O | 2 | 4 | 2 | -1 | -1 | 1
O=c1ccncn1C1OC(CO)C(O)C1O (stereo unspecified) | -2 | -1 | x | x | x | 6
Cc1ccccc1NS(=O)(=O)c1ccc(C(=O)NCC2CCCO2)cc1 (stereo unspecified) | 1 | 1 | 7 | 0 | 25* | -2
CCOC(=O)C1=C(C)N=C2SC(C)C(=O)N2C1c1ccc(OC(C)=O)c(OCC)c1 (stereo unspecified) | x | x | 0 | 0 | -1 | x
FC(F)Oc1ccc(NC(=S)N2CCN(Cc3ccccc3)CC2)cc1 | 6 | 7 | 0 | -4 | 6 | 3
CC1(O)C(=O)C=C2C=C(c3ccc(C#N)cc3)OC=C2C1=O (stereo unspecified) | x | x | 3 | -8 | 57* | x
C=C[C@]1(C)C=C2CCC3[C@](C)(CCC[C@@]3(C)C(=O)O)C2CC1 (stereo partly specified) | 68* | 11 | 2 | 0 | 9 | 43*
